Data as given in publication PMC9911399, “Two distinct binding modes provide the RNA-binding protein RbFox with extraordinary sequence specificity”.
Substitutions are numbered along the chain they refer to; changes in the protein carry UniProt numbers. Over roughly 16,000 sequences, “ka relative to ugcaugu” has its median near 0.0091; the highest 2% begin near 0.032. Shown is part of a subset that was picked to be rich in the highest values.

T1: RBFOX1 RRM (Homo sapiens, UniProt Q9NWB1 109-208)
T1 sequence: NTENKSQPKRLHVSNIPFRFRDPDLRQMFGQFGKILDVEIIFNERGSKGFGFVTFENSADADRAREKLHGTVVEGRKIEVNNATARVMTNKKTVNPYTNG

B1: AUAGGCC (DNA:RNA)
RNA: GGGAGACCGGAAUUCAGAUUGUCCAUAGGCCUUAAAUCCCGUCGUAGCCACCA
DNA 1: CAATCTGAATTCCGGTCTCCC
DNA 2: TGGTGGCTACGACGGGATT
B2: CCAGAGA (DNA:RNA)
RNA: B1 RNA with A25C, U26C, G29A, C30G, C31A
DNA 1: CAATCTGAATTCCGGTCTCCC
DNA 2: TGGTGGCTACGACGGGATT
B3: CUCCCAU (DNA:RNA)
RNA: B1 RNA with A25C, A27C, G28C, G29C, C30A, C31U
DNA 1: CAATCTGAATTCCGGTCTCCC
DNA 2: TGGTGGCTACGACGGGATT
B4: UUUCACC (DNA:RNA)
RNA: B1 RNA with A25U, A27U, G28C, G29A
DNA 1: CAATCTGAATTCCGGTCTCCC
DNA 2: TGGTGGCTACGACGGGATT
B5: CGGAUGA (DNA:RNA)
RNA: GGGAGACCGGAAUUCAGAUUGUCCCGGAUGAUUAAAUCCCGUCGUAGCCACCA
DNA 1: CAATCTGAATTCCGGTCTCCC
DNA 2: TGGTGGCTACGACGGGATT
B6: GGGAUGA (DNA:RNA)
RNA: B5 RNA with C25G
DNA 1: CAATCTGAATTCCGGTCTCCC
DNA 2: TGGTGGCTACGACGGGATT
B7: GUAAUGA (DNA:RNA)
RNA: B5 RNA with C25G, G26U, G27A
DNA 1: CAATCTGAATTCCGGTCTCCC
DNA 2: TGGTGGCTACGACGGGATT
B8: GAAAUGA (DNA:RNA)
RNA: B5 RNA with C25G, G26A, G27A
DNA 1: CAATCTGAATTCCGGTCTCCC
DNA 2: TGGTGGCTACGACGGGATT
B9: GGAAUGA (DNA:RNA)
RNA: B5 RNA with C25G, G27A
DNA 1: CAATCTGAATTCCGGTCTCCC
DNA 2: TGGTGGCTACGACGGGATT
B10: GGAUGAA (DNA:RNA)
RNA: B1 RNA with A25G, U26G, G28U, C30A, C31A
DNA 1: CAATCTGAATTCCGGTCTCCC
DNA 2: TGGTGGCTACGACGGGATT
B11: UCACGAG (DNA:RNA)
RNA: B1 RNA with A25U, U26C, G28C, C30A, C31G
DNA 1: CAATCTGAATTCCGGTCTCCC
DNA 2: TGGTGGCTACGACGGGATT
B12: GCGUGGA (DNA:RNA)
RNA: B5 RNA with C25G, G26C, A28U, U29G
DNA 1: CAATCTGAATTCCGGTCTCCC
DNA 2: TGGTGGCTACGACGGGATT
B13: GGAAGUG (DNA:RNA)
RNA: B1 RNA with A25G, U26G, G28A, C30U, C31G
DNA 1: CAATCTGAATTCCGGTCTCCC
DNA 2: TGGTGGCTACGACGGGATT
B14: GGGCACG (DNA:RNA)
RNA: B5 RNA with C25G, A28C, U29A, G30C, A31G
DNA 1: CAATCTGAATTCCGGTCTCCC
DNA 2: TGGTGGCTACGACGGGATT
B15: AGCCACG (DNA:RNA)
RNA: B1 RNA with U26G, A27C, G28C, G29A, C31G
DNA 1: CAATCTGAATTCCGGTCTCCC
DNA 2: TGGTGGCTACGACGGGATT
B16: GGGGCAC (DNA:RNA)
RNA: B1 RNA with A25G, U26G, A27G, G29C, C30A
DNA 1: CAATCTGAATTCCGGTCTCCC
DNA 2: TGGTGGCTACGACGGGATT
B17: UGGCAGA (DNA:RNA)
RNA: B5 RNA with C25U, A28C, U29A
DNA 1: CAATCTGAATTCCGGTCTCCC
DNA 2: TGGTGGCTACGACGGGATT
B18: UGGCACG (DNA:RNA)
RNA: B5 RNA with C25U, A28C, U29A, G30C, A31G
DNA 1: CAATCTGAATTCCGGTCTCCC
DNA 2: TGGTGGCTACGACGGGATT
B19: ACCACGU (DNA:RNA)
RNA: B5 RNA with C25A, G26C, G27C, U29C, A31U
DNA 1: CAATCTGAATTCCGGTCTCCC
DNA 2: TGGTGGCTACGACGGGATT
B20: UGGCACC (DNA:RNA)
RNA: B1 RNA with A25U, U26G, A27G, G28C, G29A
DNA 1: CAATCTGAATTCCGGTCTCCC
DNA 2: TGGTGGCTACGACGGGATT
B21: AGGCACC (DNA:RNA)
RNA: B1 RNA with U26G, A27G, G28C, G29A
DNA 1: CAATCTGAATTCCGGTCTCCC
DNA 2: TGGTGGCTACGACGGGATT
B22: GGGCACC (DNA:RNA)
RNA: B1 RNA with A25G, U26G, A27G, G28C, G29A
DNA 1: CAATCTGAATTCCGGTCTCCC
DNA 2: TGGTGGCTACGACGGGATT
B23: ACGUCGU (DNA:RNA)
RNA: B5 RNA with C25A, G26C, A28U, U29C, A31U
DNA 1: CAATCTGAATTCCGGTCTCCC
DNA 2: TGGTGGCTACGACGGGATT
B24: AGGCACG (DNA:RNA)
RNA: B1 RNA with U26G, A27G, G28C, G29A, C31G
DNA 1: CAATCTGAATTCCGGTCTCCC
DNA 2: TGGTGGCTACGACGGGATT
B25: GGCACGU (DNA:RNA)
RNA: B5 RNA with C25G, G27C, U29C, A31U
DNA 1: CAATCTGAATTCCGGTCTCCC
DNA 2: TGGTGGCTACGACGGGATT

target: T1, RBFOX1 RRM; assay: EMSA; HiTS-Eq, 1 nM pool, 10 min; buffer printed only for the single-RNA assays: 10 mM Tris pH 7.5, 150 mM NaCl, 3.4 mM EDTA, 0.001% NP-40, 30 C; details: tags: His6 N-terminal (pET28a); label: 5' 32P
Method in brief: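 Purified RbFox RRM (wild type or mutant) was equilibrated for 10 min in 50 µL with 1 nM of a 5′-radiolabelled pool of RNA with 7 randomized nucleotides, its flanks annealed to DNA oligonucleotides, across increasing protein concentrations. Free RNA was separated by 8% native PAGE, excised, reverse-transcribed, PCR-barcoded and sequenced on an Illumina HiSeq 2500. Relative association constants came from read-count changes of each variant against the control reaction, normalised to the cognate motif.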

Row | Binder | binding signal
1 | B1 | 0.0113 KA relative to UGCAUGU
2 | B2 | 0.0103 KA relative to UGCAUGU
3 | B3 | 0.00325 KA relative to UGCAUGU
4 | B4 | 0.00771 KA relative to UGCAUGU
5 | B5 | 0.0221 KA relative to UGCAUGU
6 | B6 | 0.0379 KA relative to UGCAUGU
7 | B7 | 0.0136 KA relative to UGCAUGU
8 | B8 | 0.0134 KA relative to UGCAUGU
9 | B9 | 0.0487 KA relative to UGCAUGU
10 | B10 | 0.0174 KA relative to UGCAUGU
11 | B11 | 0.0108 KA relative to UGCAUGU
12 | B12 | 0.0179 KA relative to UGCAUGU
13 | B13 | 0.0211 KA relative to UGCAUGU
14 | B14 | 0.0317 KA relative to UGCAUGU
15 | B15 | 0.00567 KA relative to UGCAUGU
16 | B16 | 0.0252 KA relative to UGCAUGU
17 | B17 | 0.0265 KA relative to UGCAUGU
18 | B18 | 0.0541 KA relative to UGCAUGU
19 | B19 | 0.00412 KA relative to UGCAUGU
20 | B20 | 0.0134 KA relative to UGCAUGU
21 | B21 | 0.00933 KA relative to UGCAUGU
22 | B22 | 0.0223 KA relative to UGCAUGU
23 | B23 | 0.00803 KA relative to UGCAUGU
24 | B24 | 0.0414 KA relative to UGCAUGU
25 | B25 | 0.0321 KA relative to UGCAUGU
